Anthrax LF prot – anthrax lethal factor protease inhibition; actives 0.12% (n = 360,000); P15917; multiplex microsphere protease cleavage assay, LF; inhibition, % at 10 µM; in the data active = inhibition above about 30%; inconclusive = no clear call, values can overlap the other calls; note: plate controls were buffer without enzyme for full effect and enzyme alone for no effect
BoNT A protease – BoNT A light chain protease inhibition. multiplex microsphere protease substrate cleavage, flow cytometry. inhibition, % at 10 µM. actives 0.17% (n = 360,000). AID 588499; in the data active = inhibition above about 30%; inconclusive = no clear call, values can overlap the other calls; note: plate controls were buffer without enzyme for full effect and enzyme alone for no effect
BoNT F protease – inhibitors of Botulinum neurotoxin F light chain protease; Multiplex microsphere protease cleavage assay, flow cytometry; inhibition, % at 10 µM; actives 0.22% (n = 360,000); in the data active = inhibition above about 35%, passing the limit was not always enough; inconclusive = no clear call, values can overlap the other calls; note: plate controls were buffer without enzyme for full effect and enzyme alone for no effect
MazF activator – increases E. coli MazEF RNase cleavage of RNA | actives 0.32% (n = 350,000) | AID 504720 | FAM/BHQ RNA-DNA oligo cleavage fluorescence, 5 h | P0AE70 | activation, % at 20 µM; in the data active = activation above about 50%
Target sequence (P0AE70 whole entry, looked up): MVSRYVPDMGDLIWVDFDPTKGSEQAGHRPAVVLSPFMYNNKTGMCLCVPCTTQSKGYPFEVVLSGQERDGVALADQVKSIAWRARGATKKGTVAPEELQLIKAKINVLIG
Autofluor counter – compound fluorescence in toxin protease inhibitor counterscreen; compound autofluorescence counterscreen, microsphere flow cytometry; active compounds read high; fluorescence intensity (test concentration not listed); actives 3.1% (n = 360,000); in the data active = fluorescence intensity above about 16000; inconclusive = no clear call, values can overlap the other calls
BoNTA LC inh 1 – BoNT/A light chain protease inhibition. shares compounds with BoNT F protease. multiplex microsphere protease assay, flow cytometry. inhibition, % at 10 µM. actives 3% (n = 720). AID 602139; in the data active = inhibition above about 32%
BoNT-F LC CP1 – inhibitors of Botulinum neurotoxin F light chain protease; shares compounds with BoNT F protease; multiplex microsphere protease cleavage assay, flow cytometry; inhibition, % at 10 µM; 720 tested, under 10 active
Anthrax LF CP1 – inhibitors of Bacillus anthracis lethal factor protease. shares compounds with BoNT F protease. multiplex microsphere protease cleavage assay, LF. inhibition, % at 10 µM. 720 tested, under 10 active. AID 602142
* hit, by the source's call; ? = inconclusive; . = not tested or not shown. A selection: hits, their analogues and other compounds. The true share with any hit is near 3.6%. Unless noted, the rule behind the calls is not given here.

SMILES | Anthrax LF prot | BoNT A protease | BoNT F protease | MazF activator | Autofluor counter | BoNTA LC inh 1 | BoNT-F LC CP1 | Anthrax LF CP1
Cc1ccc(C(=O)Nc2scc(-c3ccccc3)c2C(=O)O)cc1 | 11 | 5 | 36* | 0 | 3585 | 0 | -4 | 6
Cc1ccc(OCc2ccc(C(=O)NN)o2)c([N+](=O)[O-])c1 | 9 | 2 | ? | 9 | 4140 | . | . | .
COc1ccc(C(=O)NCCCn2ccnc2)cc1 | -5 | 0 | ? | 0 | 4110 | . | . | .
O=c1c2ccccc2nnn1-c1ccc(Br)cc1 | 14 | -8 | 41* | 0 | 4468 | 0 | 0 | -1
C[C@H](CO)N1C[C@H](C)[C@@H](CN(C)Cc2cccnc2)Oc2cc(-c3cccnc3)ccc2S1(=O)=O | -2 | 0 | -5 | 9 | 2900 | . | . | .
O=C(Cc1ccccc1)c1ccc(Cl)cc1 | 30* | ? | ? | -6 | 3769 | 2 | -3 | -5
CSc1ccc(CN(C)CC(=O)NCCc2ccccc2)cc1 | 3 | 2 | 40* | -3 | 3529 | -1 | -2 | -4
COc1cc(OC)cc(C(=O)N2CCN(C3CCC(C)CC3)CC2)c1 (stereo not given) | -10 | -3 | 7 | -20 | 4576 | . | . | .
Nc1nc(SCC(=O)Nc2cc(-c3ccccc3)nn2-c2ccccc2)n[nH]1 | 7 | ? | 40* | 0 | 5643 | 1 | -3 | -3
COc1cc(-c2nc(-c3cccc(C)c3)no2)cc(OC)c1OC | 3 | ? | 43* | -12 | 5619 | 0 | -5 | -4
COc1ccc(/C=N/N2C(=O)C3C4C=CC(CC4)C3C2=O)c(OC)c1 (stereo not given) | 0 | 0 | -2 | 4 | 2034 | . | . | .
COc1ccc(OC)c(-c2nc3cc4ccccc4cc3nc2-c2ccccc2)c1 | 22 | 62* | 17 | -1 | 2721 | 34* | 7 | 26
Cc1ccc(C)c2[nH]c(=O)c(C(c3nnnn3C3CCCC3)N3CCOCC3)cc12 (stereo not given) | -1 | -3 | -4 | 6 | 25756* | 0 | -1 | -1
COCCCNc1oc(-c2cccs2)nc1S(=O)(=O)c1ccc(C)cc1 | 0 | 2 | 39* | -6 | 4265 | -2 | -4 | 0
COc1cccc(N/C=C/C(=O)c2ccc(Br)cc2)c1 | -1 | 1 | 5 | -14 | 2559 | . | . | .
Fc1ccc(C2CC(c3ccco3)=NN2c2ccccc2)cc1 (stereo not given) | -1 | 0 | -5 | -2 | 3720 | . | . | .
CCN(CC)S(=O)(=O)c1cccc(NC(=O)CN2C(=O)NC3(CCC(C)CC3)C2=O)c1 (stereo not given) | -4 | -1 | 8 | 10 | 5754 | . | . | .
Cc1ccc(-c2nc3cc(Br)cnc3nc2-c2ccc(C)cc2)cc1 | 22 | 46* | 7 | 7 | 4410 | 24 | 11 | 13
CCOC(=O)C1CCN(CC(=O)c2c(C)n(C)c3ccc(OC)cc23)CC1 | -11 | -2 | 39* | 7 | 3128 | 2 | 2 | 3
CCN1CCN(C(=O)C(=O)c2cn(CC(=O)N3CCCCCC3)c3ccccc23)CC1 | 10 | 4 | 5 | -8 | 7481 | . | . | .
CCCNC(=O)c1ccccc1NC(=O)c1ccccc1N(C)S(C)(=O)=O | -1 | 0 | ? | 2 | 4231 | . | . | .
COc1cc(C(=O)NCCc2ccc(F)cc2)c([N+](=O)[O-])cc1OC | -1 | 0 | -3 | 7 | 2495 | . | . | .
CN1CCN(CC(=O)Nc2nnc(-c3cccs3)s2)CC1 | 0 | 3 | 36* | -1 | 2108 | -1 | -5 | 0
CCN(CC)c1ccc(/C=C(\C#N)c2ccccn2)cc1 | -1 | 0 | -4 | -9 | 2914 | . | . | .
Cc1ccc(/C=C2\Oc3cc(OC(=O)N4CCOCC4)ccc3C2=O)cc1 | -1 | -1 | -16 | 5 | 2382 | . | . | .
Cc1ccc(OC(C)C(=O)O)cc1C (stereo not given) | 5 | 0 | 21 | 2 | 4507 | . | . | .
CCC(=O)Nc1cccc(C(=O)N(Cc2ccccc2)Cc2ccccc2)c1 | 3 | -2 | 44* | 6 | 4143 | -1 | -2 | -3
COc1cc(Nc2ccn3nc(-c4ccccc4Cl)cc3n2)cc(OC)c1OC | -3 | 0 | -1 | . | 3550 | . | . | .
CSc1ncc(Cl)c(C(=O)Nc2ccccc2C)n1 | 30* | 1 | -12 | 7 | 3352 | 0 | -5 | -2
